Experimental data: ChEMBL document CHEMBL4513216, “Probing the Open Global Health Chemical Diversity Library for Multistage-Active Starting Points for Next-Generation Antimalarials” (ACS Infect Dis, 2020)
In all, about 69,000 compounds went through this assay and about 8,600 (12%) showed an effect of 50% or more. The sample as a whole holds a higher share of strong results than the screen did.

These compounds were tested on Plasmodium berghei (assay: Screen against P. berghei liver stage (PbLuc), transformed with Luciferase, at 10uM). Details: tested at 10 uM.
Type: functional, HepG2

Structure (SMILES)	INHIBITION [%]
Cc1ccoc1CNCc1nnc2n1CCCC2C(F)(F)F (stereo unspecified)	47.4
CCOCCNCc1cc(O)c2cc(C)ccc2n1	53.3
O=C(c1cc2c(s1)CCC2)N1CCC(c2cnccn2)CC1	28.5
CNC(=O)Cc1ccc(NC(=O)NCc2nc(C)sc2C)cc1	52.2
CC(C)(C)C1CC(=O)Nc2c1cnn2Cc1ccco1 (stereo unspecified)	-21.7
COC(=O)C(CNC(=O)Nc1nncs1)Cc1ccc(O)cc1 (stereo unspecified)	51
O=S(=O)(c1cn[nH]c1)N1C[C@@H](O)[C@H](N2CCc3ccccc3C2)C1	-51.3
CCOC(=O)CNC(=O)Cn1c(-c2ccoc2)nc(C)c1C	8.52
c1cc(-c2nc3c(c(NCCn4ccnn4)n2)CCNCC3)ccn1	72.1
COc1cc(CCC(=O)N2CCC(c3cc4ncccc4[nH]3)CC2)on1	-26.4
O=C(N1CCOCC1)[C@@]12CCO[C@@H]1CCN(Cc1cccc(F)c1)C2	95.1
COC(=O)N1CCN(Cc2csc(-c3ncccn3)n2)CC1	-42.5
CC(=O)N1CC(C)CN(C(=O)c2cccnc2C)c2ccccc21 (stereo unspecified)	-9.8
COC(=O)NCC(=O)N1CCc2cc(Cl)cc(Cl)c2C1	-10.9
Cn1ncc2c1NC(=O)CC2c1cc2c(cc1Cl)OCO2 (stereo unspecified)	61.2
Cc1cc(O)ccc1-c1cc(-c2cnn(C)c2C2CC2)c(C#N)c(N)n1	87.9
CC1(C)CN=C(N2CCN(CC3CCCO3)CC2)S1 (stereo unspecified)	25.5
CC(C)OCCCNC(=O)CC1(Cn2cnnn2)CCCCC1	-22.2
Cc1cc(C(=O)N(C)Cc2ccn[nH]2)c(NC(=O)C(C)(C)C)s1	51.3

Structure (SMILES)	INHIBITION [%]
COc1ccc(C(=O)N2C[C@@H]3CC[C@H]2CN(C)C3)cc1Cl	32.3
NC(c1ccccc1)c1ccc(OC(F)F)cc1 (stereo unspecified)	29.3
Cn1cc(C2CCCN2C(=O)Cn2c(=O)oc3ccccc32)cn1 (stereo unspecified)	-19.1
COc1ccc(CNC(=O)c2ccc(=O)n(C)c2)cc1C	11.8
Cc1c(NC(=O)NC(C)CCO)cccc1OC1CCCC1 (stereo unspecified)	-16.9
NC(=O)CN1CCCN(C(=O)Cc2ccc3ccccc3c2)CC1	-9.98
Cc1ccc(N[C@@H]2CN(Cc3cc(C)on3)C[C@@H]3CCCO[C@@H]32)nn1	-24.1
O=C(NCc1nc(NC2CCCC2)c2cc(Cl)ccc2n1)c1cscn1	54.6
Cc1nnc(C2CCN(c3ncccn3)CC2)o1	25.8
Cc1cnn(C2CCCN(C(=O)c3cn(-c4ccccc4)nc3C)C2)c1 (stereo unspecified)	-42.3
CCN(Cc1cnn(C)c1)C(=O)c1ccc(C)c(N2CCNC2=O)c1	28.2
COc1ccc(-c2ccnc(N)c2)c(C)c1	29.1
c1ccc(-c2nc(CN3CCc4c(ncn4C4CC4)C3)cs2)cc1	34.1
O=C1CCCc2[nH]c(=O)c(C(=O)N3CCc4ccccc4C3)cc21	14.1
COCCNC(=O)[C@@H]1CN(c2ncccn2)C[C@H]2OCC[C@H]21	43.9
O=C(CCn1cc(Cl)cn1)N1CCC2(CC1)OCCCC2O (stereo unspecified)	2.79
NC(=O)C1CCN(CCc2ccc(NCc3cccnc3)cc2)CC1	25.3
c1cc(CN2CCCCC2)cc(NCc2cc[nH]n2)c1	2.22
CCN(C)c1ncnc2c1CCN(C(=O)COC)CC2	-12.1

Structure (SMILES)	INHIBITION [%]
CCN(C)S(=O)(=O)NC(C)c1cnc(N(C)C2CCCCC2)nc1C (stereo unspecified)	63.1
Cc1nsc(N2CCCN(C(=O)CCc3ccsc3)CC2)n1	15.7
CC(C)c1nc(O)c2nnn(C[C@H]3CCCN(Cc4ccsc4)C3)c2n1	32.3
CC(NCCn1cccn1)c1ccc(F)cc1F (stereo unspecified)	16.8
CCCC(=O)N1CCCC(Cn2cc(-c3ccc(F)cc3)nn2)C1 (stereo unspecified)	1.24
CCc1ccc(CN2CCN(c3ccc(Cl)nn3)CC2)nc1	-7.94
Cc1cc(C)nc(N2Cc3cnn(Cc4ccc(F)cc4)c3C2)n1	22.4
CC(NCCn1cccn1)c1cc(F)ccc1F (stereo unspecified)	53.8
CCNC(=O)NCCCn1nc2ccccn2c1=O	-12.2
Cc1sc(-c2ccco2)nc1C(=O)N1CCCC1Cn1cccn1 (stereo unspecified)	34.7
Cc1ccc(CN2C[C@@H]3C[C@H](C(=O)NCC4CC4)N(C)[C@@H]3C2)o1	16.1
Cc1cc(C(=O)N2C[C@@H]3CC[C@H]2CN(Cc2ccccn2)C3)nc(C)n1	4.59
Cc1nc2c(c(=O)[nH]1)CCN(C(=O)c1cccc3nccnc13)C2	46
O=C(NCC1COC2(CCOCC2)O1)c1csc(-c2cccc(Cl)c2)n1 (stereo unspecified)	15.5
O=C(NCc1cccnc1-n1cncn1)c1ccncc1	51.2
CCN(CC1CCOC1)C(=O)c1ccn(-c2cc(C)ccc2OC)n1 (stereo unspecified)	30.5
Cc1c[nH]c(CN(C)C(C(=O)O)c2c(F)cccc2Cl)n1 (stereo unspecified)	16.5
CN(Cc1ccc(C#N)cc1)Cc1noc(C(C)(C)C)n1	53.5
